Screens as filed in PubChem.
Only some compounds are listed: those with a hit (about 15% of all), similar ones and a draw of the others.
ELG1 DNA repair = inhibitors of ELG1-dependent DNA repair in HEK293T cells. HEK293T ELG1-luciferase reporter, luminescence, 16 h; DNA damage induced by 5-fluorouridine. Potency, µM (highest dose often 46.1 µM), without a hit: top-dose activity change, negative = inhibition, most hits filed as inhibitors. 330,000 compounds, 2.3% hits; note: nearly all actives have a fitted effect of over 55% in size
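Cells (2,000 per well) received 5-fluorouridine plus test compound or DMSO and were incubated 16 hr at 37 °C, 5% CO2. Luciferase activity was read by luminescence 30 min after ONE-Glo addition; signal suppression marked inhibition of damage-induced ELG1 function.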
VP16 counter = counter-screen for ROR gamma inhibitors: Gal4-VP16 reporter; Drosophila S2 Gal4-VP16 UAS-luciferase, luminescence, 20 h; Potency, µM (series often up to 53.6 µM), for inactives: at the top dose activity, negative = inhibition, most hits filed as inhibitors; 310,000 compounds, 3.5% hits; AID 2546;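 note: Gal4-VP16 expression switched on by copper sulfate through the metallothionein promoter; nearly all actives have a fitted effect of over 50% in size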
TDP1 cell noCPT = qHTS for Inhibitors of human tyrosyl-DNA phosphodiesterase 1 (TDP1): qHTS in cells in absence of CPT | DT40 Tdp1-/- hTDP1 cells, no CPT, ATP luminescence, 48 h | Potency, µM (doses to about 46.2 µM), for the others: top-dose activity change, negative = growth inhibition, actives largely listed as inhibitors | 420,000 compounds, 15% hits; note: nearly all actives have a fitted effect of over 55% in size
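Compound effects on proliferation are scored in DT40 Tdp1-/-;hTDP1 cells in the absence of CPT. ATP levels (CellTiter-Glo luminescence) are recorded after a ≥48 hr, 37 °C incubation.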
12-LOX inh = blocks human arachidonate 12S-lipoxygenase. 580,000 compounds, 1.1% hits. purified 12hLO, xylenol orange hydroperoxide absorbance. Potency, µM (highest dose often 108 µM), for inactives: at the highest dose activity change, negative = inhibition, actives largely listed as inhibitors. AID 1671190. P18054
Target sequence (P18054 whole entry, looked up): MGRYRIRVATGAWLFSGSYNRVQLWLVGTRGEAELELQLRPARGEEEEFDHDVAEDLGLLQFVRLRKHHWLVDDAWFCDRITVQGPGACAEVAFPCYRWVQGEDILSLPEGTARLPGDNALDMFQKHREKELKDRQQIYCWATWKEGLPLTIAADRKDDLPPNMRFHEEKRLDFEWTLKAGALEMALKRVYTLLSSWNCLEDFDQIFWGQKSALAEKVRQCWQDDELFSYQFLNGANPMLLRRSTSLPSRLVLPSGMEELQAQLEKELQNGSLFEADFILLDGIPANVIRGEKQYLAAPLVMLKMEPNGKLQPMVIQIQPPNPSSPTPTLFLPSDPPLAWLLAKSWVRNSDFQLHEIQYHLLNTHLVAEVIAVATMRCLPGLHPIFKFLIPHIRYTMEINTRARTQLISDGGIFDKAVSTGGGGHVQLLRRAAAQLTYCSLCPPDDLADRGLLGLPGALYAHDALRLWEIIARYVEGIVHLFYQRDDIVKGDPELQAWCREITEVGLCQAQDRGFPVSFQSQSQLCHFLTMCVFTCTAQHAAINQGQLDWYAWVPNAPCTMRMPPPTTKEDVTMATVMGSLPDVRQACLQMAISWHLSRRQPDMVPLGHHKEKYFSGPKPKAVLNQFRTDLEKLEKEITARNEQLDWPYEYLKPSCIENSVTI
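Purified human 12hLO at 150 nM in 25 mM Hepes, 0.01% Triton X-100, pH 7.0, preincubated 15 min at room temperature with compound. Reaction started with 40 uM arachidonic acid, 30 min at room temperature. Hydroperoxide measured by Fe-xylenol orange, 573/405 nm absorbance ratio.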
DT40 TDP1 CPT = growth inhibition of DT40 Tdp1-/-;hTDP1 cells with camptothecin (screen for TDP1 inhibitors); chicken DT40 Tdp1-/-;hTDP1 cells + 20 nM CPT, ATP luminescence, 48 h; Potency, µM (top dose mostly 46.2 µM), inactives show at the top dose activity change, negative = growth inhibition, most hits filed as inhibitors; 420,000 compounds, 12% hits; note: nearly all actives have a fitted effect of over 55% in size
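Cell growth measured by CellTiter-Glo luminescence after a minimum 48 h, 37 C compound exposure with 20 nM CPT in Tdp1-knockout DT40 cells stably expressing hTDP1, seeded 400/well; qHTS titration format.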
RORg inh = blocks mouse ROR gamma transcriptional activity; Drosophila S2 Gal4-RORgamma UAS-luciferase reporter, 20 h; Potency, µM (doses to about 53.6 µM), without a hit: at the top dose activity change, negative = inhibition, hits mostly inhibitors; 310,000 compounds, 5.4% hits; note: nearly all actives have a fitted effect of over 60% in size
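Drosophila Schneider cells stably carrying a metallothionein-driven Gal4 DBD–ROR gamma fusion and a UAS-Photinus luciferase reporter were exposed to compound for 1 hr, then induced with copper sulfate (700 uM final) for 20 hr at ambient temperature before luminescence reading.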
* hit, by the source's call; u = inconclusive; x = not tested or not shown. Calls come from the whole dose curve; as a rule, active = well fitted curve in the direction sought with a large enough effect; inconclusive = small, poorly fitted or top-dose-only effect, or another doubt; inactive = no such curve, though single readings can be large; an effect the other way counts as inactive or inconclusive. % is set by controls: 0 for no effect and ±100 for the full control effect; potency is the fitted concentration of half-maximal effect.

SMILES | ELG1 DNA repair | VP16 counter | TDP1 cell noCPT | 12-LOX inh | DT40 TDP1 CPT | RORg inh
Cc1ccc(S(=O)(=O)N2C[C@H]3N(C(=O)OC(C)C)N(C(=O)OC(C)C)C[C@H](OC(=O)NC4CCCC4)[C@@]3(O)C2)cc1 | x | x | 20.6µM* | -7.0% | u | x
O=C1c2c(-c3ccc(Br)cc3)noc2CCN1Cc1cn(Cc2cccnc2)nn1 | x | x | u | 0.0% | u | x
Cc1nc2c3c(C)c(C)n(Cc4ccccc4)c3ncn2n1 | x | x | x | 0.0% | x | x
CCNC(=O)N1CC(c2nnc(-c3ccncc3)o2)C2(CCOCC2)C1 (configuration not stated) | x | x | x | 40.1% | x | x
C#CCN(C[C@@H]1[C@@H](OC(=O)NC2CC2)[C@@H](OC(=O)NC2CC2)Cn2c(=O)n(CCCCCC)c(=O)n21)S(=O)(=O)c1ccc(C)cc1 | x | x | 18.4µM* | u | u | x
COc1ccc(NC(=O)N(C)[C@H]2C[C@H]3c4[nH]c5ccc(-c6cccc(C)c6)cc5c4CCN3C[C@H]2[C@H](C)O)cc1 | x | x | 16.4µM* | x | u | x
CC1(C(=O)Nc2cccc3ncccc23)Cc2ccccc2C(=O)O1 (configuration not stated) | x | x | x | 19.8% | x | x
CC(c1ccco1)N(C(=O)COc1ccc(Cl)cc1Cl)c1ccccn1 (configuration not stated) | u | 11.2µM* | 20.6µM* | 6.7% | u | u
NC(=O)COC(=O)c1ccc(S(=O)(=O)NCc2ccco2)cc1 | 14.6% | 1.7% | -22.9% | -0.6% | -6.7% | 1.0%
Cc1cc(C)cc(-n2ccnc2SCC(=O)Nc2ccc3c(c2)OCCO3)c1 | -10.2% | -10.6% | -24.2% | 449.6% | -26.0% | -1.2%
COCCn1c(C)cnc1CC1CCN(S(=O)(=O)c2cccc(OC)c2)C1 (configuration not stated) | x | x | x | -5.6% | x | x
O=C(O)COc1c(-c2ccco2)oc2ccccc2c1=O | 13.3% | 5.2% | -10.0% | -15.1% | 5.1% | 6.6%
CCc1ccccc1S(=O)(=O)Cc1ccc(C(=O)N2CCN(c3ccccn3)CC2)o1 | u | -13.6% | u | -3.8% | u | -29.5%
CCn1cc(CN2CCC(C(=O)Nc3ccc(Oc4ccccc4F)cc3)CC2)cn1 | x | x | 20.6µM* | u | u | x
CC(C)Oc1cccc(C(=O)Nc2ncn[nH]2)c1 | u | u | 2.3% | 9.8% | -5.5% | 15.8µM*
CCOC(=O)Cc1c(C)nc2c(-c3ccc(Cl)cc3)c(C(F)(F)F)nn2c1C | x | x | 23.1µM* | -7.8% | 23.1µM* | x
CCc1ccc(NC(=O)COc2ccc(F)cc2C(=O)c2cnn(-c3ccccc3)c2)cc1 | u | -2.8% | u | -11.7% | u | u
Cc1cc(C)c2cc(C#N)c(NCCCNC(=O)CCC(=O)O)nc2c1 | 8.9% | 1.7% | -26.8% | u | -0.1% | -14.9%
O=S(=O)(c1ccccc1)N1CCN(Cc2coc(-c3cccs3)n2)CC1 | x | x | x | -1.9% | x | x
COc1ccc(CCC(C)NCc2ccc(F)cc2)cc1 (configuration not stated) | -6.6% | -1.9% | u | 22.3% | -18.3% | -24.2%
CCN(CC)S(=O)(=O)c1ccc(OC(C)C)c(NC(=O)c2c3c(nc4ccccc24)CCN(Cc2ccccc2)C3)c1 | 5.8µM* | 5.4% | 11.6µM* | -18.6% | 13µM* | 25.5%
Cn1c(CC(=O)Nc2ccc(Cl)c(Cl)c2)n[nH]c1=S | 4.9% | 3.8% | -17.0% | u | -4.6% | 11.9%
COC(=O)CN1C(C)=Nc2ccc(C)cc2C1c1ccccc1 (configuration not stated) | -3.7% | -6.6% | -24.5% | -15.1% | 2.4% | 0.0%
CNC(=O)c1ccccc1C(=O)c1cc(C)ccc1C | x | x | x | 1.8% | x | x
Cc1ccc(-n2c(SCc3ccccc3F)nc3[nH]ncc3c2=O)cc1Cl | x | x | 14.6µM* | u | 20.6µM* | x
SMILES | ELG1 DNA repair | VP16 counter | TDP1 cell noCPT | 12-LOX inh | DT40 TDP1 CPT | RORg inh
O=C(COc1ccc(S(=O)(=O)N2CCOCC2)cc1Cl)NC1CC1 | 25.4% | 1.8% | -21.9% | u | -6.4% | -20.9%
C=C1CCN([C@@H](CC(C)C)C(=O)NCCC(C)C)S(=O)(=O)c2ccccc21 | x | x | 23.1µM* | -7.6% | u | x
NNC(=O)c1sc2cc(C(F)(F)F)cnc2c1-c1cccs1 | 1.5% | u | -14.7% | -3.7% | -17.1% | 10µM*
Cc1ccc(C(C)C)c(OCc2n[nH]c(=S)o2)c1 | 4.6% | 3.4% | -24.3% | u | -12.6% | -7.9%
CCCn1c(NC(=O)CCNC(=O)c2ccccc2Cl)nc2ccccc21 | 20.6µM* | x | u | 361.3% | u | x
CC(C)C[C@H]1CN=C(Nc2ccccc2)N1CCc1cccc(F)c1 | 3.5% | x | u | x | 10.3µM* | x
O=C(O)C1CC(=O)N(c2ccc(OCc3ccccc3Cl)cc2)C1 (configuration not stated) | 11.9% | u | -2.7% | 21.4% | 3.0% | 14.1µM*
FC(F)(F)c1cccc(Cc2noc(CN3CCC(c4ccncc4)CC3)n2)c1 | -11.0% | u | 7.31µM* | 1.3% | 5.8µM* | -86.4%
COc1ccc(-c2sc3ccc(OC)cc3c2C#CCCO)cc1 | -23.7% | -14.4% | u | x | u | -43.7%
O=C1NC(=S)SC1=Cc1cc(Br)ccc1O | x | x | -13.2% | 25.1µM* | 29.1µM* | x
Cc1nn(Cc2ccc(F)cc2)c2sc(C(=O)Nc3ccc(N4CCOCC4)cc3N3CCOCC3)cc12 | 18.4µM* | -5.9% | 7.31µM* | 0.2% | 8.2µM* | u
N#Cc1ccc(C(=O)Nc2nnc(-c3ccccn3)o2)cc1 | u | 0.891µM* | u | -0.8% | u | 1.26µM*
CNC(=O)Cn1nc(C2CCN(C(=O)c3ccc(F)cc3)CC2)c2c1CCOC2 | x | x | x | 45.7% | x | x
CC(C)n1cc(C(=O)N2C[C@@H](CN3CCOCC3)[C@@H](CO)C2)cn1 | x | x | x | 10.1% | x | x
CC(C)CNC(=O)COC(=O)c1ccc(Br)cc1 | x | x | x | -35.5% | x | x
Cc1oc2ncn(CC(C)C)c(=O)c2c1C(=O)Nc1cc(F)ccc1F | x | x | u | -20.2% | u | x
CC1=C(C(=O)c2ccccc2)C(c2cccc(Oc3ccc(Cl)cc3)c2)NC(=O)N1 (configuration not stated) | x | x | x | -52.0% | x | x
O=C(c1ccc(-c2ccccc2)c(F)c1)C1CCCN(CCCn2cccn2)C1 (configuration not stated) | -7.0% | 7.7% | u | 10.4% | 16.4µM* | -32.2%
O=C(c1cccs1)N1CCC2(CC1)CN(Cc1ccccc1)CC2CO (configuration not stated) | x | x | x | 26.9% | x | x
COC(=O)C1=C(C)N(C)C(=S)NC1c1c(OC)ccc2ccccc12 (configuration not stated) | -24.9% | u | -10.8% | -12.3% | 0.0% | 7.94µM*
CCOc1c(Br)cc(/C=C2/NC(=O)NC2=O)cc1Br | x | x | x | 2.1% | x | x
CCN(CC)CC1CN(N=Cc2ccc([N+](=O)[O-])o2)C(=O)O1 (configuration not stated) | x | x | 16.4µM* | 12.1% | 14.6µM* | x
COCC(=O)N1CCN(Cc2nc(C(C)(C)C)no2)CC1 | x | x | x | -5.5% | x | x
